Assay [1] can be described thus: binders of probe aFSTL3 on microarray, primary screen, stem cell growth factor project, biochemical, small-molecule microarray, fluorescence 635/667 (AID 1064).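 Also: measures binding of the biotinylated anti-FSTL3 antibody to printed compounds.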 To be noted: higher = more signal.
Assay [2] is described as follows: binders from COS7 lysate, DM2A8 probe, primary screen, torsin A project, cell lysate, small-molecule microarray, fluorescence 635/667 (AID 1065). The conditions noted are these: higher = more signal, COS7 lysate expressing mutant human TOR1A.
Assay [3] can be described thus: binders of probe aFGF2 on microarray, primary screen, stem cell growth factor project, biochemical, small-molecule microarray, fluorescence 635/667 (AID 1067).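 Also: measures binding of biotinylated aFGF2 protein to printed compounds on slides; z-score merges feature fluorescence and signal-to-noise across triplicate slides.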 The conditions noted are these: higher = more signal.
Assay [4] in a line: binders of probe aFGF10 on microarray, primary screen, stem cell growth factor project, biochemical, small-molecule microarray, fluorescence 635/667 (AID 1071).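 Also: score merges 667 nm spot intensity and signal to noise from triplicate slides.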 The conditions noted are these: higher = more signal.
Assay [5] addresses Neurogenic locus notch homolog protein 2 (Homo sapiens) (UniProt Q04721). Kind of assay: Notch2 binders on small-molecule microarrays, primary screen, biochemical, small-molecule microarray, 635 nm fluorescence, stem cell growth factors (AID 1073). To be noted: Notch2 binding, higher = more signal.
For assay [6], the target named is Pro-neuregulin-1, membrane-bound isoform (Homo sapiens) (UniProt Q02297). Kind of assay: NRG1 binders on small-molecule microarrays, primary screen, psychiatric disease protein project, biochemical, small-molecule microarray, fluorescence 635/667 (AID 1075).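 Also: score combines 667 nm spot fluorescence with signal to noise.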 The conditions noted are these: NRG1 binding, 635 nm fluorescence, higher = more signal.
The subject of assay [7] is Neuregulin-1 EGF-like domain. Kind of assay: binders of neuregulin-1 EGF-like domain, primary screen, biochemical, small-molecule microarray, 635 nm fluorescence (AID 1081).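 Also: binding of the protein to compounds printed on small-molecule microarray slides.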 The conditions noted are these: small-molecule microarray binding, higher = more signal.
The nature of assay [8]: FRG1 promoter luciferase signal modulators, primary screen, FRG1 inhibition for FSHD, cell-based, C2C12 myotubes, firefly/Renilla luciferase, luminescence (AID 1084). The conditions noted are these: higher = more signal, called active from +8 up or from −8 down.
Assay [9] can be described thus: binders of probe aFST on microarray, primary screen, stem cell growth factor project, biochemical, small-molecule microarray, fluorescence 635/667 (AID 1086).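 Also: score merges 667 nm fluorescence with signal-to-noise of each printed compound spot.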 To be noted: higher = more signal.
Assay [10] can be described thus: binders of probe aHhip on microarray, primary screen, stem cell growth factor project, biochemical, small-molecule microarray, fluorescence 635/667 (AID 1087).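 Also: score merges spot fluorescence at 667nm with spot signal to noise ratio.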 The conditions noted are these: higher = more signal.

The source made the active and inactive calls.

Experimental findings from PubChem BioAssay are described below.

Sequence of Pro-neuregulin-1, membrane-bound isoform (Homo sapiens) (Q02297 whole entry, looked up, the tested form may be a part, canonical isoform): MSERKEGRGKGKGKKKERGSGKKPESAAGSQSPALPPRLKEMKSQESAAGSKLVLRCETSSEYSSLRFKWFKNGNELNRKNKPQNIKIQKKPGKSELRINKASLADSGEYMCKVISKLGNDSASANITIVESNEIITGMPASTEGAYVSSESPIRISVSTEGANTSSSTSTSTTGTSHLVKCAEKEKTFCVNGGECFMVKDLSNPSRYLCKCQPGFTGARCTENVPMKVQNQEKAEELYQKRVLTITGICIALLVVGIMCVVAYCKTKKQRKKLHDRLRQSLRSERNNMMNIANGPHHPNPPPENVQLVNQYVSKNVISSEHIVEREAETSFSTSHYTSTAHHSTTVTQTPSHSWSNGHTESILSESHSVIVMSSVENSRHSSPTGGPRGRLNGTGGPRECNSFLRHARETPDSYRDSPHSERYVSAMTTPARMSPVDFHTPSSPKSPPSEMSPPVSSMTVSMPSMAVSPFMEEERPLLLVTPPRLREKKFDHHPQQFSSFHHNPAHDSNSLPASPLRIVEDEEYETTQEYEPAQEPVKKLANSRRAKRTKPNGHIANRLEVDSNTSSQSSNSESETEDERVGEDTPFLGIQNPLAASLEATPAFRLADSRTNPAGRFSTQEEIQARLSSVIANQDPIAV
Sequence of Neurogenic locus notch homolog protein 2 (Homo sapiens) (Q04721 whole entry, looked up, canonical isoform): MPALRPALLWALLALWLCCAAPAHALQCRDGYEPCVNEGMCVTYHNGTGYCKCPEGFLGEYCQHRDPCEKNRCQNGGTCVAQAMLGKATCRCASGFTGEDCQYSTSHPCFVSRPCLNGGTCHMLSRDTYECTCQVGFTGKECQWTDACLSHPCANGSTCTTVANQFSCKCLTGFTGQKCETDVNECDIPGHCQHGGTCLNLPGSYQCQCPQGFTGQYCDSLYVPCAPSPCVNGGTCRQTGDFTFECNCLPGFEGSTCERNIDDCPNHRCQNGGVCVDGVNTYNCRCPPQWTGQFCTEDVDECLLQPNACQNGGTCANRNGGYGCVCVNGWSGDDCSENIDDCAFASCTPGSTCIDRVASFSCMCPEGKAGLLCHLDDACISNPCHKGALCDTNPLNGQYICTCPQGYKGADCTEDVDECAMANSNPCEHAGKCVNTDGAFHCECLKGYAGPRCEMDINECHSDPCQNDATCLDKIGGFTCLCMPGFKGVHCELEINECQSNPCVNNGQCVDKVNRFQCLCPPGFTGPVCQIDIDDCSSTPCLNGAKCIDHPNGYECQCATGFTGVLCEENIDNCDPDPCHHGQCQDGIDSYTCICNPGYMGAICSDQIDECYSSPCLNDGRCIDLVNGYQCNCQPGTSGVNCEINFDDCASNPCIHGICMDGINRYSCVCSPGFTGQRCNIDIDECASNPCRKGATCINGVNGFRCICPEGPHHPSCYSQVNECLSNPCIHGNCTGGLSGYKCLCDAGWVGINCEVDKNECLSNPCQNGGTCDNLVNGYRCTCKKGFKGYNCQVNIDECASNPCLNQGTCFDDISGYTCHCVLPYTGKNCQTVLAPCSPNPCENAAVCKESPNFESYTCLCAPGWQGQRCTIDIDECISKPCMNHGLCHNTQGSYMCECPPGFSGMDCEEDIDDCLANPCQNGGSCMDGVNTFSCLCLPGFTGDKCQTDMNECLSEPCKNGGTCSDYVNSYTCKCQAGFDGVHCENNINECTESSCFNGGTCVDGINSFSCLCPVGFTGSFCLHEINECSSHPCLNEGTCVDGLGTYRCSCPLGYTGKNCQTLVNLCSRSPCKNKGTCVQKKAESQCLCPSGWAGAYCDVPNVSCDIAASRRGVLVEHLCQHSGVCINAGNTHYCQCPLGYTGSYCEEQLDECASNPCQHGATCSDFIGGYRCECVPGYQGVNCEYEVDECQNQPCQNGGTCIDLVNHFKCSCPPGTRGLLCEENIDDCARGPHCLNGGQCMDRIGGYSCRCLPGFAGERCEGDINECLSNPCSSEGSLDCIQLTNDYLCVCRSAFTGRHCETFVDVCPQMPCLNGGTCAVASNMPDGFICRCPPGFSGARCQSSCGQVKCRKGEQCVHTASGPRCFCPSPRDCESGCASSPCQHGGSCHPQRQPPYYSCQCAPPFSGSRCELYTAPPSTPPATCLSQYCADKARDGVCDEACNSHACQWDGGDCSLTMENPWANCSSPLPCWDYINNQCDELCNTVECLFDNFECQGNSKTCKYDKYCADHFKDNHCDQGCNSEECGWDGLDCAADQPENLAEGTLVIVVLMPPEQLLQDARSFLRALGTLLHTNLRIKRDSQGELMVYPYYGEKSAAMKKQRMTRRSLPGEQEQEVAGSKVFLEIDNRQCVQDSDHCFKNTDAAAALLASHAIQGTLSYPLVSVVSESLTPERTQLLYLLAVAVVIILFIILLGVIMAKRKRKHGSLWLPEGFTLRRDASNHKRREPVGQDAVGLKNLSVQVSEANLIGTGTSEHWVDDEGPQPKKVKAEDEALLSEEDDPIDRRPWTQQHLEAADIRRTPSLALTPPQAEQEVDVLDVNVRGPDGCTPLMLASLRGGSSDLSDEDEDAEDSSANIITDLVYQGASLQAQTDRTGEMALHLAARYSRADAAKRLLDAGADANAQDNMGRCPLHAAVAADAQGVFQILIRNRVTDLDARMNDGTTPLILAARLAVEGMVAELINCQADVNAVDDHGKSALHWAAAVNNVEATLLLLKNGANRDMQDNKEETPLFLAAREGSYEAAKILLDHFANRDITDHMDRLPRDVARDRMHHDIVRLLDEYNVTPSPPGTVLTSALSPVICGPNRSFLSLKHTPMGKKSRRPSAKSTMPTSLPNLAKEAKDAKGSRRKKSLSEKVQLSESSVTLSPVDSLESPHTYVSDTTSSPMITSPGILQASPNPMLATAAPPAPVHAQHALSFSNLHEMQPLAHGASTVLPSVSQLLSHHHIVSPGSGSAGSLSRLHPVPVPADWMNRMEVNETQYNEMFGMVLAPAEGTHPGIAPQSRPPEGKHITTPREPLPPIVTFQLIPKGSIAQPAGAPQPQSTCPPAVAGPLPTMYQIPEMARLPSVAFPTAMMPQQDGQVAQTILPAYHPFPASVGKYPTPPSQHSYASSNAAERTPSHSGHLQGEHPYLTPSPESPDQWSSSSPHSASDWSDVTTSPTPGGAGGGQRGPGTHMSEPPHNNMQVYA

For the compound `CN(C)CCCC[C@@H]1NC(=O)[C@@H]2C[C@H](C(=O)NCc3ccc(F)cc3)[C@H](c3cccc(OCCO)c3)N2C1=O`, the composite z-score in [1] is -0.173; in assay [2], -0.114; in assay [3], -0.0707; in [4] it was 0.738; in [5], -0.252; in [6], 0.617. The figures for the composite z-score in assay [7], in [9] and in [10] were 1.02, 0.202 and -0.41, respectively. In addition, the z-score in assay [8] was 1.36 (inactive).
As to `O=C1[C@H]2C=C(Br)[C@H](C[C@@H]2OCCOCCO)[C@@]12CO2`, the composite z-score in [1] is 0.0321; in assay [2], -0.0798; in assay [3], -0.103; in assay [4], 0.373; in [5] it was 0.473; in assay [6], -0.151. Further, the results for the composite z-score in assay [7], in assay [9] and in [10] were 0.437, 0.0751 and -0.0994, respectively. The z-score in assay [8] was -0.0763 (inactive).
As to `COCCOC(=O)N1C(=O)[C@@]2(c3cc(C#CC4=CCCCC4)ccc31)[C@H](c1ccc(OCCO)cc1)N1[C@H](c3ccccc3)[C@H](c3ccccc3)OC(=O)[C@H]1[C@@H]2C(=O)Nc1nc2ccccc2s1`, the composite z-score was -0.368 in assay [1]; 0.115 in [2]; -0.104 in assay [3]; 0.854 in assay [4]; 1.4 in [5]; 0.93 in assay [6]. The composite z-score in assay [7] is 1.12; in assay [9], 0.241; in assay [10] it was 0.0722. For the same compound, the z-score in [8] was 1.89 (inactive).
For `O=C1NC(=O)C2C1C=CC(C(O)c1cccs1)N2Nc1ccccn1` (stereo not given), the composite z-score in [1] was 0.151; in [2] it was -0.133; in [3], 0.0094; in assay [4], 0.692; in assay [5] it was 1.14; in assay [6], 0.689. Further, the composite z-score in assay [7] was 0.877; in [9] it was 0.282; in assay [10] it was -0.188. Also, in assay [8], the z-score is 0.304 (inactive).
On to `CCN(CC)c1ccc(N2CC=CC34O[C@@H]5C=CCCOC(=O)C5[C@H]3C(=O)N(CCCO)[C@@H]4C2=O)cc1` (stereo not given in full), for which the composite z-score in assay [1] was -0.0768; in assay [2], -0.288; in assay [3], -0.158; in [4] it was -0.332; in [5], -0.816; in assay [6], -0.613. Moreover, the composite z-score is -0.0612 in [7], -0.177 in [9] and -0.134 in [10]. Moreover, in assay [8], the z-score is -0.306 (inactive).
Take `[N-]=[N+]=Nc1ccccc1[C@@H]1OC(c2ccc(OCCCO)cc2)=N[C@]1(CCS(=O)(=O)c1ccccc1)C(=O)N1CCCCC1`: the composite z-score is 1.78 in assay [1]; 1.25 in assay [2]; 0.206 in assay [3]; 0.77 in assay [4]; 1.6 in [5]; 1.37 in assay [6]. For the same compound, the composite z-score in assay [7] is 1.29; in assay [9], 1.18; in assay [10], -0.249. For the same compound, the z-score in assay [8] was -1.72 (inactive).
On to `CCCNC(=O)[C@@]1(C)c2ccccc2C(=O)N(Cc2cc(C(F)(F)F)cc(C(F)(F)F)c2)[C@H]1c1ccc(CO)cc1`, for which the composite z-score in assay [1] was 0.177; in assay [2], -0.0656; in assay [3] it was -0.0653; in [4], 0.108; in assay [5], -0.626; in [6], 1.68. The composite z-score in [7] is 1.37; in assay [9], -0.0368; in assay [10], -0.0645. In addition, the z-score in assay [8] is 0.0565 (inactive).
Regarding `O=C1C2C=CC(C(O)C3CC=CCC3)N(n3cnnc3)C2C(=O)N1Cc1ccccc1` (stereo not given), the composite z-score in assay [1] was 0.61; in [2], 0.43; in assay [3] it was -0.158; in assay [4], -1.03; in assay [5], -1.23; in assay [6], 0.998. Besides, the composite z-score was 0.518 in assay [7], -0.354 in assay [9] and 0.12 in assay [10]. Further, in [8], the z-score is 0.37 (inactive).
With `O=C1c2ccccc2[C@@]2(Cc3ccccc3N(Cc3ccccc3)C2=O)[C@H](c2ccc(CO)cc2)N1Cc1ccccc1C(F)(F)F`, the composite z-score in [1] is 0.178; in [2] it was -1.44; in [3] it was -0.083; in assay [4] it was -0.236; in assay [5], -0.233; in assay [6], 0.363. The composite z-score in assay [7] was 0.114; in [9] it was -0.0954; in assay [10], -0.125. Further, the z-score in assay [8] was -0.366 (inactive).
As to `NC(=O)[C@@]1(CCS(=O)(=O)c2ccccc2)N=C(c2ccc(OCCCO)cc2)O[C@H]1c1ccccc1`, the composite z-score in assay [1] was 0.287; in assay [2] it was 1.54; in [3], 0.103; in [4] it was 0.58; in assay [5] it was 0.251; in assay [6], 0.0342. Moreover, the composite z-score in assay [7] is 1.3; in assay [9] it was 0.893; in assay [10] it was -0.0645. Besides, the z-score in [8] is -1.19 (inactive).
Turning to `COCCOC(=O)N1C(=O)[C@@]2(c3cc(C#Cc4ccc(OC)cc4)ccc31)[C@H](c1ccc(O)cc1)N1[C@H](c3ccccc3)[C@H](c3ccccc3)OC(=O)[C@H]1[C@@H]2C(=O)N1CCN(c2ncccn2)CC1`, the composite z-score in assay [1] was -0.867; in [2], 0.47; in [3], -0.0225; in [4], 0.381; in [5], 0.846; in assay [6] it was 0.467. The composite z-score in [7] was 1.13; in assay [9], 0.619; in [10], -0.132. Also, the z-score in assay [8] was -0.431 (inactive).
In the case of `CCCNC(=O)[C@@]1(C)c2ccccc2C(=O)N(C(C)C)[C@H]1c1ccc(CO)cc1`, the composite z-score is 1.01 in [1]; -0.214 in assay [2]; -0.0704 in assay [3]; -0.425 in assay [4]; -0.963 in assay [5]; 0.447 in [6]. The composite z-score was 1.3 in [7], -0.35 in assay [9] and -0.226 in [10]. For the same compound, the z-score in [8] was -0.51 (inactive).
As for `O=C1C2C=CC(C(O)c3ccccn3)N(Nc3ccccc3F)C2C(=O)N1c1ccccc1` (stereo not given), the composite z-score in assay [1] was -0.22; in assay [2] it was 0.135; in [3] it was -0.047; in [4], 0.4; in assay [5], 0.417; in assay [6], 0.301. For the same compound, the results for the composite z-score in assay [7], in assay [9] and in assay [10] were 1.02, 0.19 and -0.0945, respectively. For the same compound, the z-score in assay [8] is 1.9 (inactive).
As for `O=P(NCC1(CC2(c3ccccc3)CO2)CC1)(c1ccccc1)c1ccccc1` (stereo not given), the composite z-score in assay [1] was 0.565; in [2], -0.856; in assay [3], 0.218; in assay [4], 0.315; in [5] it was -0.401; in assay [6], 1.06. In addition, the composite z-score was 0.619 in [7], -0.0087 in assay [9] and 0.275 in assay [10]. Also, the z-score in assay [8] is -1.59 (inactive).
